Results taken from PubChem BioAssay (Tox21).
Results filed as inconclusive are left out. Calls of active or inactive are those of the source. The call rests on the fitted dose curve.

Assay: qHTS assay to identify small molecule agonists of H2AX - cell viability counter screen (AID 1224847); further: top concentration of the series differs between compounds; nearly all actives have a fitted effect of over 30% in size
Settings: CHO-K1 viability, CellTiter-Glo luminescence, 3 h; series mostly up to 154 µM; activity change, negative = cytotoxicity: at the top concentration
From the text: National Center for Advancing Translational Sciences [NCATS]
NIH Chemical Genomics Center [NCGC]
U.S. Environmental Protection Agency [EPA]
National Institutes of Environmental Health Sciences [NIEHS]
National Toxicology Program [NTP]
U.S. Food and Drug Administration [FDA]
HTRF phospho-H2AX (Ser139) assay (Cisbio Bioassays, US) enables the quantitative detection of the histone variant H2AX when phosphorylated on serine 139. When double-stranded DNA breaks, either by ionizing radiation or endogenous physiological processes, H2AX becomes phosphorylated at Ser139. This phospho-Ser139 serves as a sensitive biomarker for the detection of such breaks, localizing the site of DNA repair. So, HTRF phospho-H2AX Ser139 is a pertinent assay to study genome stability, the cell cycle, DNA repair, and it serves as a biomarker for cancer, and to understand aging. Wild type CHO-K1 cells were used to identify the inducers of Phospho-H2AX Ser 139 from the Tox21 compound collections. Also cytotoxicity of the Tox21 10K compound library against the CHO-K1 cell line was tested by measuring the cell viability using CellTiter-Glo assay (Promega, Madison, WI).
Tox21 Assay Protocol Summary:
The CHO-K1 cells suspended in culture medium containing 10% FBS were dispensed at 1000 cells/ 3 ul/well in 1536-well white wall/solid bottom plates (Greiner Bio-One North America, NC) using a Multidrop Combi (Thermo Fisher Scientific Inc., Waltham, MA). After the assay plates were incubated at 37C overnight, 23 nl of compounds at 15 concentrations (from 5-48 columns) or positive control (from 1 to 4 columns) were transferred to the assay plates using a Pintool station (Wako, San Diego, CA) into each well resulting in a final DMSO concentration of 0.76%. After 3hr incubation at 37C, 3 uL/well CellTiter-Glo luminescent cell viability reagent (Promega Corporation, Madison, WI) was added using a Flying Reagent Dispenser (FRD) (Aurora Discovery, CA). After incubation at room temperature for 30 min, the luminescence intensity was read using a ViewLux plate reader (PerkinElmer, Waltham, MA).
On the % scale 0 is the no-effect control and ±100 the full control effect.

SMILES	activity change, negative = cytotoxicity
C[N+](C)(CCOc1ccccc1)Cc1cccs1	-5.73% [at 70.9 µM] (inactive)
CC(=O)O[C@@]12CO[C@@H]1C[C@H](O)[C@@]1(C)C(=O)[C@H](O)C3=C(C)[C@@H](OC(=O)[C@H](O)[C@@H](NC(=O)OC(C)(C)C)c4ccccc4)C[C@@](O)([C@@H](OC(=O)c4ccccc4)[C@H]21)C3(C)C	2% [at 70.9 µM] (inactive)
C[C@@H]1C[C@H]2[C@@H]3C[C@H](F)C4=CC(=O)C(Cl)=C[C@]4(C)[C@@]3(F)[C@@H](O)C[C@]2(C)[C@@]1(O)C(=O)CO	0.184% [at 70.9 µM] (inactive)
Cc1ccnc(NS(=O)(=O)c2ccc(N)cc2)n1	5.27% [at 70.9 µM] (inactive)
C=C(C)C(=O)OCCOCCOCCOCCOC(=O)C(=C)C	2.22% (inactive)
Nc1c2c(nc3c1CCC3)CCCC2	-3.81% [at 70.9 µM] (inactive)
CCC(C(=O)NC(=O)NC(C)=O)c1ccccc1 (stereo not given)	1.82% [at 70.9 µM] (inactive)
CC1=NS(=O)(=O)c2cc(Cl)ccc2N1	-0.972% [at 70.9 µM] (inactive)
Nc1ccn([C@@H]2O[C@H](CO)[C@@H](O)C2(F)F)c(=O)n1	0.0571% [at 70.9 µM] (inactive)
CC(=O)Nc1ccc(OCC(O)CNC(C)C)cc1 (stereo not given)	0.521% [at 70.9 µM] (inactive)
C[C@H]1[C@H](NC(=O)/C(=N/OC(C)(C)C(=O)O)c2csc(N)n2)C(=O)N1S(=O)(=O)O (stereo in doubt)	-1.35% [at 70.9 µM] (inactive)
CC(=O)Oc1cccc(C)c1	3.3% [at 70.9 µM] (inactive)
COc1cc(C)nc(-n2nc(C)cc2OC)n1	4.3% [at 70.9 µM] (inactive)
CCCCCCCCCC[N+](C)(C)[O-]	1.4% (inactive)
O=C(O)Cc1csc(-c2ccc(Cl)cc2)n1	1.1% [at 70.9 µM] (inactive)
COc1ccccc1OCC1CNC(=O)O1 (stereo not given)	8.2% [at 70.9 µM] (inactive)
CCOC(=O)c1cnc2c(cnn2CC)c1NN=C(C)C	4.5% [at 70.9 µM] (inactive)
CCOc1ccc2nc(S(N)(=O)=O)sc2c1	-2.13% [at 70.9 µM] (inactive)
Cc1ccc(C(=O)c2ccc(CC(=O)O)n2C)cc1	0.904% [at 70.9 µM] (inactive)
CC(=O)N[C@H]1[C@H]([C@H](O)[C@H](O)CO)OC(C(=O)O)=C[C@@H]1N=C(N)N	1.03% [at 70.9 µM] (inactive)

SMILES	activity change, negative = cytotoxicity
COc1cc(C(=O)NCc2ccc(OCCN(C)C)cc2)cc(OC)c1OC	-3.53% [at 70.9 µM] (inactive)
CCCCCCCC1CCCC1=O (stereo not given)	2.36% (inactive)
CC(C)C1CCC(O)CC1 (stereo not given)	-3.77% (inactive)
CCCOC(=O)CC	3.23% (inactive)
CCN(CC#N)c1cccc(C)c1	-0.254% (inactive)
CC(=O)c1ccc2ccccc2c1	-3.44% (inactive)
O=S(=O)(O)c1cccc(S(=O)(=O)O)c1	0.675% (inactive)
CN1CC(=O)N/C1=N/C(=O)Nc1cccc(Cl)c1	0.815% [at 70.9 µM] (inactive)
CN(C)CCCCCCN(C)C	1.58% (inactive)
CCOC(=O)OC(C)OC1=C(C(=O)Nc2ccccn2)N(C)S(=O)(=O)c2ccccc21 (stereo not given)	-0.602% [at 70.9 µM] (inactive)
C1CCC2(CCCCO2)OC1	-1.34% (inactive)
CCCCS(=O)(=O)N[C@@H](Cc1ccc(OCCCCC2CCNCC2)cc1)C(=O)O	3.19% [at 70.9 µM] (inactive)
CO/N=C(\C(=O)N[C@@H]1C(=O)N2C(C(=O)O)=C(CSc3nc(=O)c(O)nn3C)CS[C@H]12)c1csc(N)n1	0.28% [at 70.9 µM] (inactive)
CC1OC1C1CCC2(C)OC2C1 (stereo not given)	0.306% (inactive)
CC(C(=O)O)c1cccc(Oc2ccccc2)c1 (stereo not given)	1.36% [at 70.9 µM] (inactive)
[K+]	-0.429% (inactive)
C=C(C)C(=O)OCC(O)CO (stereo not given)	-1.2% [at 70.9 µM] (inactive)
CCCCCC(=O)OCCc1ccccc1	1.08% (inactive)
O=[N+]([O-])c1cncn1CCN1CCOCC1	-0.202% [at 70.9 µM] (inactive)
O=S(=O)(O)c1cccc2c(S(=O)(=O)O)cccc12	1.55% (inactive)
